Measured values published in PubChem BioAssay (NCATS).
Results filed as inconclusive are left out. Activity calls are given as the source filed them. Unless noted, the call rests on the fitted dose curve; in most records, active means well fitted curve in the direction sought with a large enough effect; inconclusive means small, poorly fitted or top-dose-only effect, or another doubt; inactive means no such curve, though single readings can be large; an effect the other way counts as inactive or inconclusive.

Tests used:
[1] = Counterscreen qHTS for small molecule stabilizers of the endoplasmic reticulum resident proteome: GLuc-NoTag assay (AID 1508627);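 further: 0% = thapsigargin alone and -100% = DMSO vehicle control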
Summary of the method: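 Secreted GLuc lacking the SERCaMP modification is measured in SH-SY5Y cells exposed to compound for 19 h and then to thapsigargin (100 nM, 4 h) to deplete ER calcium; hits retested at 11 concentrations, up to 76.6 uM.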

[2] = Confirmatory qHTS for small molecule stabilizers of the endoplasmic reticulum resident proteome: Secreted ER Calcium Modulated Protein (SERCaMP) assay (AID 1508628); further: nearly all actives have a fitted effect of over 40% in size; further: potency means the concentration at half of the fitted maximal effect
Summary of the method: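 GLuc-SERCaMP-expressing SH-SY5Y cells, pretreated 16 h with compound, are challenged with thapsigargin to empty ER calcium stores; after 4 h, coelenterazine is added directly to the medium and luminescence is imaged.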

[3] = Cell Viability qHTS for small molecule stabilizers of the endoplasmic reticulum resident proteome (AID 1508629); details: cell viability counter-screen, 100 nM thapsigargin for final 4 h;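 further: human SH-SY5Y neuroblastoma cells carrying the GLuc-SERCaMP reporter; compound exposure about 46 h in total before the viability read; on the % scale 0 is the no-effect control and ±100 the full control effect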
[4] = molecular target: Glutathione peroxidase 1 (Homo sapiens) (UniProt P07203); experiment: Primary qHTS Assay for Inhibitors of Recombinant Selenoprotein Glutathione Peroxidase 1 (GPX1) (AID 1845191); further: on the % scale 0 is the no-effect control and ±100 the full control effect; nearly all actives have a fitted effect of over 65% in size
Sequence of Glutathione peroxidase 1 (Homo sapiens) (P07203 whole entry, looked up): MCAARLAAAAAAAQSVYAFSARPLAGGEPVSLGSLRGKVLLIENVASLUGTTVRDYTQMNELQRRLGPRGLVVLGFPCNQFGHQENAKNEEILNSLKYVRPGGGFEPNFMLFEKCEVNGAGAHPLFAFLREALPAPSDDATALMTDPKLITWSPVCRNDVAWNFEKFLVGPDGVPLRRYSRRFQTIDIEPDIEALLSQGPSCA
Summary of the method: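 GPX1 10 nM, GR 100 nM, GSH 1 mM, NADPH 0.5 mM, CHP 0.5 mM (final). 30-min cpd preincubation, RT. Ex340/Em450 read t=0, t=15 min.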

[5] = molecular target: Phospholipid hydroperoxide glutathione peroxidase GPX4 (Homo sapiens) (UniProt P36969); experiment: Primary qHTS Assay for Inhibitors of Recombinant Selenoprotein Glutathione Peroxidase 4 (GPX4) (AID 1845192); details: outcome: dose series up to 50 µM unless noted; further: on the % scale 0 is the no-effect control and ±100 the full control effect; nearly all actives have a fitted effect of over 65% in size
Sequence of Phospholipid hydroperoxide glutathione peroxidase GPX4 (Homo sapiens) (P36969 whole entry, looked up): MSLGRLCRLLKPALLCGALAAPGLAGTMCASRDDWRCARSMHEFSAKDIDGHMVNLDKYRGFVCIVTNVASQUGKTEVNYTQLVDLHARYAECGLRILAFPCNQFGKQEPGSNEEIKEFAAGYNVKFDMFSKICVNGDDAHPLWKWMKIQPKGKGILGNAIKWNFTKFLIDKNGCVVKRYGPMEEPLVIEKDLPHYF
Summary of the method: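 qHTS, GR-coupled: GPX4 200 nM + cpd 30 min RT → GSH 1 mM, NADPH 0.5 mM, GR 100 nM → CHP 0.5 mM start; fluor 340/450 at t0 and t15 min; no-enzyme wells as control.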

[6] = molecular target: Lysosomal acid glucosylceramidase (Homo sapiens) (UniProt P04062); experiment: Glucocerebrosidase-p2 (AID 348; in the data active means potency below about 10 µM; further: potency means the concentration at half of the fitted maximal effect); details: purified GBA, blue fluorogenic substrate, 40 min
Sequence of Lysosomal acid glucosylceramidase (Homo sapiens) (P04062 whole entry, looked up): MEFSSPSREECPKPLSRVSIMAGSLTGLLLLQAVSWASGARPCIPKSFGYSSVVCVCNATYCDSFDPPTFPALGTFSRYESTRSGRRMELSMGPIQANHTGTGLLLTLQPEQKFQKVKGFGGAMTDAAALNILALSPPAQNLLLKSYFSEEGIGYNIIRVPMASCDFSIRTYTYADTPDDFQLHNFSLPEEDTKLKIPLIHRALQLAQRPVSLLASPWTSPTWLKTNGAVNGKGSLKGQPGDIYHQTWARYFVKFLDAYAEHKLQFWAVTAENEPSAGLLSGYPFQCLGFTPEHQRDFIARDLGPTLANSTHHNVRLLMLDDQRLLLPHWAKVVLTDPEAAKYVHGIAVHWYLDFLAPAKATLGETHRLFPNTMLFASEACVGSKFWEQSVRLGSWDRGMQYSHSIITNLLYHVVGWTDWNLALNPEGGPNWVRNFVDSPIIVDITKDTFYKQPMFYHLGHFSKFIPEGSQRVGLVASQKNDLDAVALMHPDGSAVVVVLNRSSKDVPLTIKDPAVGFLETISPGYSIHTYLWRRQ
Summary of the method: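 Normal human glucocerebrosidase (0.2 nM) with blue fluorogenic substrate (80 uM final) in citrate/phosphate pH 5.9 with 10mM sodium taurocholate, 0.01% tween-20; 40 min RT, NaOH/glycine stop; fluorescence Ex 365/Em 440; AC50 from a titration from 0.6 nM upwards.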

[7] = AP1 Signaling Pathway (AID 357; active means well fitted curve in either direction with a large enough effect, not every such curve was filed as active;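 further: ME-180 reporter cells stimulated with EGF at its EC50 level; on the % scale 0 is the no-effect control and ±100 the full control effect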); details: ME-180 AP-1-bla reporter, EGF-induced, beta-lactamase ratio, 5 h; at 7.69 µM (top of the series) unless noted
Summary of the method: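 In this screen, ME-180 cells in Opti-MEM with 0.5% dialyzed FBS received EC50 EGF and compound titrations for 5 h. AP-1 reporter beta-lactamase was detected via CCF4 ratio, giving AC50 for positive and negative modulators.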

[8] = molecular target: Cytochrome P450 1A2 (Homo sapiens) (UniProt P05177); experiment: p450-cyp1a2 (AID 410; calls by dose curve; further: potency means the concentration at half of the fitted maximal effect)
Sequence of Cytochrome P450 1A2 (Homo sapiens) (P05177 whole entry, looked up): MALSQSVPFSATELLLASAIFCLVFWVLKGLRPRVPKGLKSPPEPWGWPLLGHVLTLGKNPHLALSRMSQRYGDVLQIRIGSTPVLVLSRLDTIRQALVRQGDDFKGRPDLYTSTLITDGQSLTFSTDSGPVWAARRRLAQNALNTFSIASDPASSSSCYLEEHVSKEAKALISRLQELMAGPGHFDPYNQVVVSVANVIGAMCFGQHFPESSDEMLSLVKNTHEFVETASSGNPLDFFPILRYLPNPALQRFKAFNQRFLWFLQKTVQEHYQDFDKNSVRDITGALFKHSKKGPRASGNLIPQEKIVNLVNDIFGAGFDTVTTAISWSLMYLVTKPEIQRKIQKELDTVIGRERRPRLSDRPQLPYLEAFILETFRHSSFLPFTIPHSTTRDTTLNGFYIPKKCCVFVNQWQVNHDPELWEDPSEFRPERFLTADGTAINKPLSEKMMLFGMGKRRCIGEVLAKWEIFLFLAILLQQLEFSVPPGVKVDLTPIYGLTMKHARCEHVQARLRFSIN
Summary of the method: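 Read-out is luminescence from luciferin produced by CYP1A2 demethylation of Luciferin-ME (100uM, at Km). Detection reagent stopped the 60 min NADPH-dependent reaction; signals were normalized to 57 uM furafylline.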

[9] = NFAT Signaling Pathway (AID 444; active means well fitted curve in either direction with a large enough effect, not every such curve was filed as active;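 further: carbachol stimulus at about its EC50 of 1 µM final; on the % scale 0 is the no-effect control and ±100 the full control effect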); details: Jurkat NFAT-bla M1, carbachol, beta-lactamase ratio, 5 h; at 7.69 µM (top of the series) unless noted
Summary of the method: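 Jurkat cells carrying an NFAT-driven β-lactamase reporter and co-transfected muscarinic M1 receptor were treated with compound plus carbachol (1 uM final, an EC50 level) for 5 h at 37 °C. CCF4 loading followed for 1 h at RT; 460/530 nm ratio gave %activity.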

[10] = Stat Signaling Pathway (AID 446; active means well fitted curve in either direction with a large enough effect, not every such curve was filed as active;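 further: ME-180 cervical cancer cells given 40 pM IL-6 alongside compound; SIE-controlled beta-lactamase reporter measured as 460/530 nm FRET emission ratio; on the % scale 0 is the no-effect control and ±100 the full control effect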); details: ME-180 (cervical carcinoma) SIE beta-lactamase reporter, IL-6 stimulated, 5 h; at 7.69 µM (top of the series) unless noted
Summary of the method: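 Normalization used AC90 stimulation (300 pM IL-6) and AC90 inhibition (125 nM pan-JAK inhibitor at 40 pM IL-6). The underlying signal is SIE-driven beta-lactamase in ME-180 cells after 5 h IL-6 exposure with compound.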

[11] = molecular target: Glucocorticoid receptor (Homo sapiens) (UniProt P04150); experiment: GR-EFC Redistribution (AID 451; calls by dose curve; further: potency means the concentration at half of the fitted maximal effect); details: CHO-K1 GR-EFC translocation, beta-gal luminescence, 2 h
Sequence of Glucocorticoid receptor (Homo sapiens) (P04150 whole entry, looked up, the tested form may be a part): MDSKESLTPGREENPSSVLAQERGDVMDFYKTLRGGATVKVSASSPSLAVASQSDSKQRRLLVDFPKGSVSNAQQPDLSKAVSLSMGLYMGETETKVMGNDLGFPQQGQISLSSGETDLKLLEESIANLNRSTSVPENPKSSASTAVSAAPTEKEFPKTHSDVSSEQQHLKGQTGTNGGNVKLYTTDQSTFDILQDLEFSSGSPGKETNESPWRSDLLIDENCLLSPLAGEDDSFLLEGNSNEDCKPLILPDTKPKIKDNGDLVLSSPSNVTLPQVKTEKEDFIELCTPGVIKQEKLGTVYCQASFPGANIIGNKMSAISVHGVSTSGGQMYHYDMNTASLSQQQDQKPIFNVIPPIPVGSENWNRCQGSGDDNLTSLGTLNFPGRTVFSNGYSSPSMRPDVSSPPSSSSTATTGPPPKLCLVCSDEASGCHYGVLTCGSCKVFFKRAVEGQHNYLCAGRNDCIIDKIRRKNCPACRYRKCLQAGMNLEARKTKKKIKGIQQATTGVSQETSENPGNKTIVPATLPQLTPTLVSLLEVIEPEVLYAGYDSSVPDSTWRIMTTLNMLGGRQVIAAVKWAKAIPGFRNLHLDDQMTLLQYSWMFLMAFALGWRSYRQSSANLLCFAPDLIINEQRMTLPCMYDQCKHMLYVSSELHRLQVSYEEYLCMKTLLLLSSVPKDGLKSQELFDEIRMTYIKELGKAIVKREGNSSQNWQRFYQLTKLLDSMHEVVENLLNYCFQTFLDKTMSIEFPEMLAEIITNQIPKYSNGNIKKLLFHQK
Summary of the method: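 CHO-K1 cells stably expressing nuclear-localized β-gal enzyme acceptor and GR fused C-terminally to the enzyme donor fragment; ligand-driven nuclear translocation restores β-gal by complementation. Compounds titrated up to 46 uM final, 2 h at 37 °C; luminescence read.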

[12] = molecular target: Mitogen-activated protein kinase 10 (Mus musculus) (UniProt Q61831); experiment: JNK3 AlphaScreen Assay (AID 530; active means well fitted curve in either direction with a large enough effect, not every such curve was filed as active)
Summary of the method: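 Biotinylated GST-cJun(1-79) served as substrate for JNK3 in HepG2 lysates stimulated with IL-1beta and TNF-alpha. ATP was 10 uM final, pH 7.6. Ser73 phosphorylation was quantified by AlphaScreen (680 nm excitation).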

[13] = molecular target: 3',5'-cyclic-AMP phosphodiesterase 4B (Homo sapiens) (UniProt Q07343); experiment: qHTS Assay for Inhibitors of PDE-IV (AID 607; active means well fitted activation curve with a large enough effect in the main read-out, with a control signal flat, not every such curve was filed as active; further: % of control where 0% means no effect)
Sequence of 3',5'-cyclic-AMP phosphodiesterase 4B (Homo sapiens) (Q07343 whole entry, looked up): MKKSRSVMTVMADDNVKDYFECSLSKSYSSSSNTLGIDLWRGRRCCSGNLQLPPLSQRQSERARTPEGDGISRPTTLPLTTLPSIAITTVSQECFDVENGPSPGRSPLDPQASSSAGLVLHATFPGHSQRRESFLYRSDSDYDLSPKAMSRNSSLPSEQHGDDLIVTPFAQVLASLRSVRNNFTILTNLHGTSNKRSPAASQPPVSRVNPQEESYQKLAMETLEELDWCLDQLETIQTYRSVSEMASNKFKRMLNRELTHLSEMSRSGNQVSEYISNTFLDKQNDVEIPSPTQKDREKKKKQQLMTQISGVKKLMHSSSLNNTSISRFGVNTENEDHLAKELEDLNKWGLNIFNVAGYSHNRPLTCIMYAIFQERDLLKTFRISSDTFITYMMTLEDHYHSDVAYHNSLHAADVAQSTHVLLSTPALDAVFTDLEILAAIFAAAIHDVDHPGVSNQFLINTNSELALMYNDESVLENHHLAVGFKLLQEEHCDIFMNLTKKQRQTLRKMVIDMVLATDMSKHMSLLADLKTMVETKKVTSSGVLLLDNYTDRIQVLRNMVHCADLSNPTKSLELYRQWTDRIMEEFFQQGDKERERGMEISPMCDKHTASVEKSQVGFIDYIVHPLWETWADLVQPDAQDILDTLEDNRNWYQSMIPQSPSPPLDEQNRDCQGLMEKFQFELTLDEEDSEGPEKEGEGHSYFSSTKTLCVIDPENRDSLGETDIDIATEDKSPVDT
Summary of the method: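 HEK293 ACTOne cells with CNG channel (1000/well), endogenous PDE4; membrane potential dye, compounds up to 22.9 uM final. Fluorescence Ex 535/Em 590; RO 20-1724 (100 uM final) as reference.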

[14] = molecular target: Cytochrome P450 3A4 (Homo sapiens) (UniProt P08684); experiment: qHTS Assay for Activators of Cytochrome P450 3A4 (AID 885); further: nearly all actives have a fitted effect of over 65% in size
Sequence of Cytochrome P450 3A4 (Homo sapiens) (P08684 whole entry, looked up): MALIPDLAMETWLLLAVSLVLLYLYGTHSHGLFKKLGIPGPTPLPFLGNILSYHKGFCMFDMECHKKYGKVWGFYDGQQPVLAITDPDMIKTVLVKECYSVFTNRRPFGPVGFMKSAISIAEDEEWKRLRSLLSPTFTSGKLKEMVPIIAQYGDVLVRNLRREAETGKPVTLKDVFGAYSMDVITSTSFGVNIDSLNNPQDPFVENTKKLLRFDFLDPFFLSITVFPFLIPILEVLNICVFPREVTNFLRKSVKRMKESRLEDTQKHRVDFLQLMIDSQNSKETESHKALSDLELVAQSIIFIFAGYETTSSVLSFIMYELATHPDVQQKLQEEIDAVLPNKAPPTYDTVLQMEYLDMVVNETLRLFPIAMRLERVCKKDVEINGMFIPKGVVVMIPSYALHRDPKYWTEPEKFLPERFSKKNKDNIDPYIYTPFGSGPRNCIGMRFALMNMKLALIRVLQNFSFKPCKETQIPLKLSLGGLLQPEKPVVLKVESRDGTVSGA
Summary of the method: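 Human CYP3A4 dealkylates Luciferin-PPXE to luciferin, which luciferase detection converts to light. Substrate was at its KM (25uM), buffer 200mM KPO4, reaction 60 min at RT.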

[15] = qHTS Assay for Lipid Storage Modulators (AID 1519; calls by dose curve); details: Drosophila S3 cells, BODIPY lipid droplet/cell ratio, laser cytometry, cells loaded with oleic acid; for activity change, negative = inhibition: at 57.5 µM (top of the series)
Summary of the method: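 Cells seeded at 5,000 per well were treated with compounds over a concentration series and loaded with oleic acid (400 uM, as added). Lipid droplet fluorescence (488 nm excitation, 500-530 nm channel) was read by laser-scanning cytometry and normalized to 20 uM Triacsin C.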

[16] = molecular target: Glucocorticoid receptor (Homo sapiens) (UniProt P04150); experiment: GR-GFP Redistribution (AID 450;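 active means compounds whose dose series gives a full or clear partial fitted curve of increased nuclear translocation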; further: potency means the concentration at half of the fitted maximal effect); details: U2OS GR-GFP nuclear translocation, laser cytometry, 2 h
[17] = molecular target: Ubiquitin carboxyl-terminal hydrolase 1 (Homo sapiens) (UniProt O94782); experiment: Inhibitors of USP1/UAF1: Pilot qHTS (AID 504865);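 further: rhodamine fluorescence freed from ubiquitin-rhodamine substrate followed over time; top concentration of the series differs between compounds; on the % scale 0 is the no-effect control and ±100 the full control effect; nearly all actives have a fitted effect of over 35% in size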
Sequence of Ubiquitin carboxyl-terminal hydrolase 1 (Homo sapiens) (O94782 whole entry, looked up): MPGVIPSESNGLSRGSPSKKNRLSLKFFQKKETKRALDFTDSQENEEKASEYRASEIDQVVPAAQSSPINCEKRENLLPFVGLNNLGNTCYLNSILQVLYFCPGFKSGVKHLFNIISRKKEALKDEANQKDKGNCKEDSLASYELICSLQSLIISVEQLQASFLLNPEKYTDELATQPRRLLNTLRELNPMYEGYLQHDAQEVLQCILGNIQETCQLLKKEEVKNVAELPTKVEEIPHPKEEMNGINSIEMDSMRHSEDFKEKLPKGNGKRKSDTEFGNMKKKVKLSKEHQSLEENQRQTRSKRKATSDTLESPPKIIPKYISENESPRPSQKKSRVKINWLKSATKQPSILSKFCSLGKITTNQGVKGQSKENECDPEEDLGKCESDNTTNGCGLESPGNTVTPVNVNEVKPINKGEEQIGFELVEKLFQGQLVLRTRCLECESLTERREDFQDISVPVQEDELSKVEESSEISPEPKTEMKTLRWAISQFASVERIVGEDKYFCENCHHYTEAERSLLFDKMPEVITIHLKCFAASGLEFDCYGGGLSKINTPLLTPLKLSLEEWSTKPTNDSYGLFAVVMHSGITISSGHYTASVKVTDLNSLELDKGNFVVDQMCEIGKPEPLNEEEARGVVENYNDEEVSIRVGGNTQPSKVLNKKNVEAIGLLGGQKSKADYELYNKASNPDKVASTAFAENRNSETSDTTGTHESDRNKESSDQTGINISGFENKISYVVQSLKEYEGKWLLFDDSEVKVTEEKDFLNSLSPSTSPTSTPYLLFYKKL
Summary of the method: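 USP1/UAF1 complex (1nM) preincubated with compound 15 min at room temperature, then Ub-Rho substrate (150nM final) added. Fluorescence read kinetically at 480/540 nm, 6 reads every 60 seconds. Buffer: 50mM HEPES pH 7.8, 0.5mM EDTA, 0.1 mg/ml BSA, 1mM TCEP, 0.01% Tween-20.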

[18] = measured here: cell count channel max response
[19] = measured here: lipid channel max response

Q: With `OC[C@H]1NC[C@@H](O)[C@@H](O)[C@@H]1O` as the molecule, how does the Potency [1] read?
A: inactive

Q: What about the Potency [2] of the same molecule?
A: inactive

Q: And the max response [3]?
A: 8.42% (inactive)

Q: And the Potency [4]?
A: inactive

Q: And the Potency [5]?
A: inactive

Q: What does the source list for `COc1ccc(NC(=O)N2CCC3(CC2)CCN(S(=O)(=O)c2ccccc2)CC3)cc1`?
A: Potency [6]: > 11.4 µM (inactive); activity change, negative = inhibition [7]: -24% (inactive); Potency [8]: 31.6 µM (active); activity change, negative = inhibition [9]: -21.7% (inactive); activity, negative = inhibition [10]: -16.7% (inactive); Potency [11]: > 46 µM (inactive); outcome [12]: inactive; Potency [13]: inactive; Potency [14]: inactive; activity change, negative = inhibition [15]: 2.68% (inactive); max response [15, 18]: 2.58%; max response [15, 19]: 8.36%; Potency [1]: inactive; Potency [2]: inactive; max response [3]: -18.8% (inactive)

Q: For `Cc1ccccc1-c1nc(N2CCNCC2)c2ccccc2n1`, which Potency [6] is on record?
A: > 11.4 µM (inactive)

Q: And the activity change, negative = inhibition [7]?
A: 12.7% (inactive)

Q: What about the Potency [8] of the same molecule?
A: 5.01 µM (active)

Q: And the activity change, negative = inhibition [9]?
A: 2.71% (inactive)

Q: What about the activity, negative = inhibition [10] of the same molecule?
A: -10.4% (inactive)

Q: What about the Potency [16] of the same molecule?
A: > 46 µM (inactive)

Q: And the Potency [11]?
A: > 46 µM (inactive)

Q: What about the outcome [12] of the same molecule?
A: inactive

Q: What about the Potency [13] of the same molecule?
A: inactive

Q: What about the Potency [14] of the same molecule?
A: inactive

Q: What about the activity change, negative = inhibition [15] of the same molecule?
A: 4.63% (inactive)

Q: What about the max response [15, 18] of the same molecule?
A: 23.8%

Q: What about the max response [15, 19] of the same molecule?
A: 27.5%

Q: And the Potency [17]?
A: inactive

Q: What about the Potency [1] of the same molecule?
A: inactive

Q: And the Potency [2]?
A: 12.6 µM (active)
